# Test results published in PubChem BioAssay AID2075 (NMMLSC, 2009).
# Activity calls are given as the source filed them. The rule behind the calls is not given here.
# Biological target: Apoptosis regulator Bcl-2 (Homo sapiens) (UniProt P10415)
# Test: Bcl-2 Bim peptide interaction hit potency – biochemical, dose response, multiplexed HTS hits, confirmation (AID 2075)
# Chain of Apoptosis regulator Bcl-2 (Homo sapiens) (P10415 whole entry, looked up): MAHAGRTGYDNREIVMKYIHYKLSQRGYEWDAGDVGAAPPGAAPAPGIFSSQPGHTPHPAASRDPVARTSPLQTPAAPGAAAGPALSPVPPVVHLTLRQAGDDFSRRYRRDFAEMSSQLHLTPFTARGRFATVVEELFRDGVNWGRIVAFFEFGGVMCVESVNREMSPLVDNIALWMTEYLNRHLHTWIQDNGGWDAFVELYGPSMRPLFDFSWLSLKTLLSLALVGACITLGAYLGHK
smiles,measurement,value
O=C1NC(=O)C(=Cc2ccc(-c3cc(Cl)ccc3[N+](=O)[O-])o2)C(=O)N1,outcome,inactive
